# In the supplement of paper PMC8728848:
# The full list was thinned out, with the strongest signals kept by preference.
# B1: Actd5 (Actinidia), P84527 (protein)
# chain: ISSCNGPCRDLNDCDGQLICIKGKCNDDPQVGTHICRGTTHSHQPGGCKPSGTLTCRGKSYPTYDCSPPVTSSTPAKLTNNDFSEGGDDGGPSECDESYHNNNERIVALSTGWYNGGSRCGKMIRITASNGKSVSAKVVDECDSRHGCDKEHAGQPPCRNNIVDGSNAVWSALGLDKNVGVVDITWSMA
# How the values were obtained:
# Experiment in all cases: glycan array binding signal (z-score within array); higher = stronger binding
# Conditions in all cases: glycan notation: IUPAC condensed, linker removed
# [1] = target: GlcA3S(b1-3)Gal(b1-4)GlcNAc(b1-2)Man
# In short: (§1)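 Glycan array data came from 3228 arrays in the Consortium for Functional Glycomics database, and only arrays with an available protein sequence were kept. Glycan names were put into IUPAC-condensed notation, and columns mapping to the same glycan were averaged. The binding signal is a within-array Z-score, averaged across arrays of one protein sequence run at different concentrations or buffers and across linkers. A negative Z-score can be read as non-binding.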
# [2] = target: GlcA3S(b1-3)Gal(b1-4)GlcNAc(b1-3)Gal(b1-4)Glc
# In short: as §1
# [3] = target: GlcNAc(b1-2)[GlcNAc(b1-4)]Man(a1-3)[GlcNAc(b1-4)][GlcNAc(b1-2)Man(a1-6)]Man(b1-4)GlcNAc(b1-4)GlcNAc
# In short: as §1
# [4] = target: GlcNAc(b1-3)Gal(b1-4)GlcNAc(b1-3)Gal(b1-4)GlcNAc(b1-2)Man(a1-3)[GlcNAc(b1-3)Gal(b1-4)GlcNAc(b1-3)Gal(b1-4)GlcNAc(b1-2)Man(a1-6)]Man(b1-4)GlcNAc(b1-4)[Fuc(a1-6)]GlcNAc
# In short: as §1
# [5] = target: GlcNAc(b1-3)Gal(b1-4)GlcNAc(b1-6)[Gal(b1-3)]GalNAc
# In short: as §1
# [6] = target: GlcNAc(b1-3)Gal(b1-4)GlcNAc(b1-6)[GlcNAc(b1-3)]Gal(b1-4)GlcNAc
# In short: as §1
# [7] = target: Man(a1-2)Man(a1-2)Man(a1-3)Man
# In short: as §1
# [8] = target: Man(a1-2)Man(a1-2)Man(a1-6)[Man(a1-3)]Man
# In short: as §1
# [9] = target: Man(a1-2)Man(a1-3)[Man(a1-2)Man(a1-6)]Man(a1-6)[Man(a1-2)Man(a1-2)Man(a1-3)]Man(b1-4)GlcNAc(b1-4)GlcNAc
# In short: as §1
# [10] = target: Man(a1-2)Man(a1-6)[Man(a1-3)]Man(a1-6)[Man(a1-2)Man(a1-2)Man(a1-3)]Man
# In short: as §1
# [11] = target: Man(a1-3)[Man(a1-6)]Man(a1-6)[Man(a1-2)Man(a1-3)]Man(b1-4)GlcNAc(b1-4)GlcNAc
# In short: as §1
# [12] = target: Neu5Ac(a2-3)Gal(b1-3)GlcNAc(b1-3)GalNAc
# In short: as §1
# [13] = target: Neu5Ac(a2-3)Gal(b1-3)[GlcNAc(b1-6)]GalNAc
# In short: as §1
# [14] = target: Neu5Ac(a2-3)Gal(b1-4)GlcNAc(b1-2)Man(a1-3)[Neu5Ac(a2-3)Gal(b1-4)GlcNAc(b1-2)Man(a1-6)]Man(b1-4)GlcNAc(b1-4)[Fuc(a1-6)]GlcNAc
# In short: as §1
# [15] = target: Neu5Ac(a2-3)Gal(b1-4)GlcNAc(b1-2)[Neu5Ac(a2-3)Gal(b1-4)GlcNAc(b1-4)]Man(a1-3)[GlcNAc(b1-4)][Neu5Ac(a2-3)Gal(b1-4)GlcNAc(b1-2)[Neu5Ac(a2-3)Gal(b1-4)GlcNAc(b1-6)]Man(a1-6)]Man(b1-4)GlcNAc(b1-4)GlcNAc
# In short: as §1
# [16] = target: Neu5Ac(a2-3)Gal(b1-4)GlcNAc(b1-3)Gal(b1-4)GlcNAc(b1-3)Gal(b1-4)GlcNAc(b1-2)Man(a1-3)[Neu5Ac(a2-3)Gal(b1-4)GlcNAc(b1-3)Gal(b1-4)GlcNAc(b1-3)Gal(b1-4)GlcNAc(b1-2)Man(a1-6)]GalNAc
# In short: as §1
# [17] = target: Neu5Ac(a2-3)Gal(b1-4)GlcNAc(b1-3)Gal(b1-4)GlcNAc(b1-3)GalNAc
# In short: as §1
# [18] = target: Neu5Ac(a2-3)Gal(b1-4)GlcNAc(b1-3)GalNAc
# In short: as §1
# [19] = target: Neu5Ac(a2-3)Gal(b1-4)[Fuc(a1-3)]GlcNAc
# In short: as §1
# [20] = target: Neu5Ac(a2-3)Gal(b1-4)[Fuc(a1-3)]GlcNAc(b1-3)Gal(b1-4)GlcNAc
# In short: as §1
# [21] = target: Neu5Ac(a2-3)Gal(b1-4)[Fuc(a1-3)]GlcNAc(b1-6)[Gal(b1-3)]GalNAc
# In short: as §1
# [22] = target: Neu5Ac(a2-3)Gal(b1-4)[Fuc(a1-3)]GlcNAc(b1-6)[Neu5Ac(a2-3)Gal(b1-3)]GalNAc
# In short: as §1
# [23] = target: Neu5Ac(a2-3)Gal(b1-4)[Fuc(a1-3)]GlcNAc6S
# In short: as §1
# [24] = target: Neu5Ac(a2-3)[GalNAc(b1-4)]Gal(b1-4)GlcNAc(b1-3)GalNAc
# In short: as §1
# [25] = target: Neu5Ac(a2-6)Gal(b1-4)GlcNAc(b1-2)Man(a1-3)Man(b1-4)GlcNAc(b1-4)GlcNAc
# In short: as §1
# [26] = target: Neu5Ac(a2-6)Gal(b1-4)GlcNAc(b1-2)Man(a1-3)[Gal(b1-4)GlcNAc(b1-2)Man(a1-6)]Man(b1-4)GlcNAc(b1-4)GlcNAc
# In short: as §1
# [27] = target: Neu5Ac(a2-6)Gal(b1-4)GlcNAc(b1-2)Man(a1-3)[GlcNAc(b1-2)Man(a1-6)]Man(b1-4)GlcNAc(b1-4)GlcNAc
# In short: as §1
# [28] = target: Neu5Ac(a2-6)Gal(b1-4)GlcNAc(b1-2)Man(a1-6)[GlcNAc(b1-2)Man(a1-3)]Man(b1-4)GlcNAc(b1-4)GlcNAc
# In short: as §1
# [29] = target: Neu5Ac(a2-6)Gal(b1-4)GlcNAc(b1-3)Gal(b1-4)GlcNAc(b1-3)Gal(b1-4)GlcNAc(b1-2)Man(a1-3)[Neu5Ac(a2-6)Gal(b1-4)GlcNAc(b1-3)Gal(b1-4)GlcNAc(b1-3)Gal(b1-4)GlcNAc(b1-2)Man(a1-6)]GalNAc
# In short: as §1
# [30] = target: Neu5Ac(a2-8)Neu5Ac(a2-3)[GalNAc(b1-4)]Gal(b1-4)Glc
# In short: as §1
# Neu5Gc(a2-3)Gal(b1-4)Glc = target: Neu5Gc(a2-3)Gal(b1-4)Glc
# In short: as §1
binder,measurement,setting,value
B1,glycan array binding signal (z-score),[1],-0.597
same,glycan array binding signal (z-score),[2],-0.788
same,glycan array binding signal (z-score),[3],-0.558
same,glycan array binding signal (z-score),[4],3.06
same,glycan array binding signal (z-score),[5],-0.776
same,glycan array binding signal (z-score),[6],0.458
same,glycan array binding signal (z-score),[7],0.687
same,glycan array binding signal (z-score),[8],6.66
same,glycan array binding signal (z-score),[9],4.17
same,glycan array binding signal (z-score),[10],3.42
same,glycan array binding signal (z-score),[11],5.03
same,glycan array binding signal (z-score),[12],-0.064
same,glycan array binding signal (z-score),[13],-0.32
same,glycan array binding signal (z-score),[14],-0.173
same,glycan array binding signal (z-score),[15],-0.296
same,glycan array binding signal (z-score),[16],5.66
same,glycan array binding signal (z-score),[17],-0.279
same,glycan array binding signal (z-score),[18],0.374
same,glycan array binding signal (z-score),[19],-0.42
same,glycan array binding signal (z-score),[20],0.65
same,glycan array binding signal (z-score),[21],1.5
same,glycan array binding signal (z-score),[22],-0.33
same,glycan array binding signal (z-score),[23],-0.958
same,glycan array binding signal (z-score),[24],0.22
same,glycan array binding signal (z-score),[25],-0.071
same,glycan array binding signal (z-score),[26],-0.093
same,glycan array binding signal (z-score),[27],-0.252
same,glycan array binding signal (z-score),[28],-0.496
same,glycan array binding signal (z-score),[29],3.79
same,glycan array binding signal (z-score),[30],-0.363
same,glycan array binding signal (z-score),Neu5Gc(a2-3)Gal(b1-4)Glc,0.046
